Experimental data taken from PubChem BioAssay (NCATS).
Results filed as inconclusive are left out. Active and inactive are the calls of the source. Unless noted, calls follow the shape of the dose curve; as a rule, active = well fitted curve in the direction sought with a large enough effect; inconclusive = small, poorly fitted or top-dose-only effect, or another doubt; inactive = no such curve, though single readings can be large; an effect the other way counts as inactive or inconclusive.

Experiments:
[1] = NCATS anti-infectives library activity on HEK293 viability as a counter-qHTS vs the C. elegans viability qHTS (AID 1745854); details: HEK293 viability counter-screen; series mostly up to 41.8 µM
Summary of the method: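 Cytotoxicity counter-screen to a worm viability qHTS: CellTiter-Glo luminescence read 10 min after reagent addition. Compounds (final up to 41.7 uM, a 1:5 dilution series) incubated 24 hr at 37C with 1,500 HEK293 cells per well; digitonin control.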

[2] = Primary qHTS for Huh7 cytotoxicity: counterscreen for inhibitors of MERS-S pseudotyped particle cell entry (AID 1479147; calls by dose curve); details: cell viability read-out; outcome: at 57.1 µM (top of the series) unless noted; series mostly up to 57.1 µM
[3] = Primary qHTS for inhibitors of MERS-S pseudo-typed particle cell entry (AID 1479149; calls by dose curve); details: MERS-S pseudotyped particle entry, luciferase; series mostly up to 57.1 µM
[4] = qHTS for Hypoxia signaling pathway (HIF-1) antagonists against the NCATS CANVASS Library (AID 1347374); details: HRE-bla ME-180 cells, HIF-1 beta-lactamase reporter, CoCl2; series mostly up to 38.3 µM
Summary of the method: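 Antagonism scored as loss of CoCl2-driven (60 uM stock added) HRE beta-lactamase signal, read by CCF4 FRET at 460/530 nm. Compounds were tested in an 11-point series on ME-180 reporter cells for 17 hrs at 37C, with parallel CellTiter-Glo cytotoxicity.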

[5] = DH5-alpha competent E. coli microbial cell viability qHTS against the NCATS CANVASS Library (AID 1347377); details: BacTiter-Glo ATP luminescence, overnight; outcome: at 46.1 µM (top of the series); series mostly up to 46.1 µM
Summary of the method: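 Bacterial viability as ATP-dependent luminescence (BacTiter-Glo), read after overnight 37 °C exposure of DH5-alpha competent E. coli to compounds in 11-point titration.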

[6] = qHTS for H2AX Agonists against the NCATS CANVASS Library (AID 1347378); details: CHO-K1 H2AX phosphorylation, HTRF TR-FRET, 3 h; series mostly up to 76.9 µM
Summary of the method: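 CHO-K1 cells were plated overnight at 37C, then exposed to compounds (concentration series, 0.76% DMSO final) for 3 hr at 37C. Lysates received Eu-cryptate anti-pH2AX (S139) and d2 anti-H2AX antibodies; after 24 hr at room temperature, TR-FRET 665/620 nm ratio was read.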

[7] = qHTS for Inflammasome Signaling Inhibitors: IL-1-beta AlphaLISA screen against the NCATS CANVASS Library (AID 1347379); details: THP-1 LPS/ATP, IL-1B AlphaLISA secretion, 16 h; series mostly up to 57.5 µM
Summary of the method: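 Secreted IL-1B from human THP-1 cells quantified by AlphaLISA 16 hr after compound addition (final up to 57.5 uM). A 1 hr compound pretreatment preceded inflammasome activation with 250 ng/mL LPS plus 1.25 mM ATP (final).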

[8] = qHTS for Antimalaria activity screened against the NCATS CANVASS Library (AID 1347380); details: P. falciparum Dd2 growth, SYBR Green fluorescence, 72 h; series mostly up to 28.7 µM
Summary of the method: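 SYBR Green fluorescence at 485/535 nm was read 18 hr after lysis. This followed a 72 hr incubation at 37C in 5% O2, 5% CO2 of Dd2-infected erythrocytes (0.3% parasitemia, 2.5% final hematocrit) with compounds titrated over 11 concentrations.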

[9] = Inflammasome Signaling qHTS Counterscreen: IL-1-beta AlphaLISA counterscreen against the NCATS CANVASS Library (AID 1347381); details: Purified IL-1beta AlphaLISA signal interference counterscreen; series mostly up to 57.5 µM
Summary of the method: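 Purified IL-1-beta (4 pg/well) + compound, 11-pt conc. series; acceptor beads 6 ug/mL + biotin-Ab 0.6 nM final, 1 h RT; SA-donor 24 ug/ml final, 30 min dark RT; read ex 680/em 615.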

[10] = Cytotoxicity qHTS for assessment of Hepg2 cells membrane integrity screened against the NCATS CANVASS Library (AID 1347387); details: HepG2 LDH release (CytoTox-ONE) fluorescence, 5 h; series mostly up to 46.1 µM
Summary of the method: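 Membrane damage quantified as fluorescent LDH-release signal (ex 560, em 590 nm) in HepG2 cells treated 5 hr at 37C. qHTS format, 11 concentrations spanning 0.59 nM - 46 uM final, cells plated at 2000 per well the night before.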

[11] = qHTS for Activators of p53 Stress Response Pathway screened against the NCATS CANVASS Library (AID 1347388); details: p53RE-bla HCT-116, beta-lactamase reporter, 16 h; series mostly up to 46.1 µM
Summary of the method: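 p53RE-bla HCT-116 cells (4000/well) were plated 5 h at 37C, exposed to compounds for 16 h at 37C over an 11-point concentration series, then loaded with CCF4 for 2 h at room temperature; 460/530 nm emission ratio read.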

[12] = qHTS assay for small molecule disruptors of mitochondrial membrane potential screened against the NCATS CANVASS Library (AID 1347389); details: HepG2 mitochondrial membrane potential, m-MPI red/green ratio, 1.5 h; series mostly up to 46.1 µM
Summary of the method: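 Mitochondrial membrane potential in HepG2: 1 h compound treatment (11-point concentration series), 30 min m-MPI dye at 37C, then dual fluorescence of J-aggregates (ex 540/em 590) and monomers (ex 490/em 535); lower red/green ratio indicates depolarization.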

[13] = Secretion counterscreen for inhibitors of the SERCaMP assay screened against the NCATS CANVASS Library (AID 1347390); details: SH-SY5Y constitutive GLuc secretion, luminescence, 20 h; series mostly up to 76.6 µM
Summary of the method: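 SH-SY5Y cells expressing constitutively secreted GLuc, 1000 cells/well, attached 4 h at 37C, then exposed to compounds (0.001 - 77 uM, 11-pnt series) for 20 h. Coelenterazine added; luminescence read to flag secretory-pathway interferers.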

[14] = qHTS for activators of Nrf2/ARE signaling pathway screened against the NCATS CANVASS Library (AID 1347391); details: ARE-bla HepG2, beta-lactamase reporter, 16 h; series mostly up to 46.1 µM
Summary of the method: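 Eleven-point qHTS, 16 h treatment of HepG2 cells carrying an ARE-driven beta-lactamase reporter; CCF4 ratio read (405 nm excitation, 460 and 530 nm emission), with CellTiter-Glo ATP luminescence for viability.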

[15] = qHTS for activators of dead-cell proteases activity screened against the NCATS CANVASS Library (AID 1347392); details: HepG2 cytotoxicity, dead-cell protease luminescence, 5 h; series mostly up to 46.1 µM
Summary of the method: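 Cytotoxicity in HepG2 cells was assessed by released protease cleaving AAF-aminoluciferin, with luminescence as signal. Exposure lasted 5 h at 37C across an 11-point series.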

[16] = Vero-766 cells viability qHTS against the NCATS CANVASS Library: Counterscreen for Zika virus inhibition assay (AID 1347394); details: Vero 766 viability, CellTiter-Glo luminescence, 72 h; series mostly up to 46.1 µM
Summary of the method: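 Uninfected Vero 766 (African green monkey) cells, 1000/well, attached overnight, then exposed 72 h at 37C to compounds (11-point qHTS). Viability read by CellTiter-Glo luminescence; media-only wells served as 100% inhibition.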

[17] = qHTS for inhibitors of Wild type Zika virus screened against the NCATS CANVASS Library (AID 1347396); details: Vero cells, Zika virus CPE, CellTiter-Glo, 72 h; series mostly up to 45.9 µM
Summary of the method: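 Luminescent CellTiter Glo read-out of virus-induced cytotoxicity, 72 h post-infection, in Vero 766 cells. Compounds were tested at 11 concentrations; uninfected, vehicle-treated wells defined 100% inhibition.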

[18] = Viability qHTS for inhibitors of the SERCaMP assay screened against the NCATS CANVASS Library (AID 1347400); details: SH-SY5Y SERCaMP cells viability, CellTiter-Glo, 48 h; series mostly up to 92.2 µM
Summary of the method: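 CellTiter-Glo luminescence measured cytotoxicity after 48 h at 37C of compound treatment (11-point series). Cells were SH-SY5Y-GLuc SERCaMP MJH297 derivatives, seeded at 1000 per well 4 h beforehand.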

[19] = Redox Reaction Profiling qHTS: Assay Interference Panel against the NCATS CANVASS Library (AID 1347401); details: resazurin-DTT redox cycling, fluorescence, 15 min; series mostly up to 57.1 µM
Summary of the method: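 Quantitative HTS over an 11-point series was run in HEPES pH 7.3 with 50 mM NaCl, 200 uM DTT and 5 uM resazurin. Initial and 15-min resorufin fluorescence readings were taken.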

[20] = qHTS for inhibitors of Rabies Virus screened against the NCATS CANVASS Library (AID 1347402; calls by dose curve); details: Rabies virus infection cell assay; series mostly up to 45.9 µM

Measured: Potency

CN1Cc2c(ccc3c2OCO3)[C@@H]2[C@H]1c1cc3c(cc1C[C@@H]2O)OCO3
inactive: [1]

CN1CCC2=C(C1)c1ccccc1Cc1ccccc12
inactive: [2] | [3]

CN1C(=O)[C@]23CC4C(C)(C)[C@@]5(C[C@@]41CN2CC[C@@]3(C)O)C(=O)Nc1c5ccc2c1OC=CC(C)(C)O2 (some centres not stated)
inactive: [4] | [5] | [6] | [7] | [8] | [9] | [10] | [11] | [12] | [13] | [14] | [15] | [16] | [17] | [18] | [19] | [20]

C/C=C1/CN2CC[C@]34C(=Nc5ccccc53)[C@@H]2C[C@@H]1[C@H]4C(=O)OC
inactive: [4] | [5] | [6] | [7] | [8] | [9] | [10] | [11] | [12] | [13] | [14] | [15] | [16] | [17] | [18] | [19] | [20]
